# According to PMC7862700, “An all-to-all approach to the identification of sequence-specific readers for epigenetic DNA modifications on cytosine”:
# Assays:
# Test in all cases: DAPPL (digital affinity profiling via proximity ligation, sequencing); 10 mM Tris-HCl pH 7.5, 50 mM NaCl, 1 mM DTT, 4% glycerol, room temperature, 30 min; GST-TFs on glutathione beads, 16-mer random dsDNA library, 0.1% formaldehyde crosslink after washing; high values mean tight binding
# FEV = target: T1, FEV (Homo sapiens, UniProt Q99581 1-238); settings: protein: recombinant; tags: N-terminal GST; dsDNA, one strand shown
# T1 sequence: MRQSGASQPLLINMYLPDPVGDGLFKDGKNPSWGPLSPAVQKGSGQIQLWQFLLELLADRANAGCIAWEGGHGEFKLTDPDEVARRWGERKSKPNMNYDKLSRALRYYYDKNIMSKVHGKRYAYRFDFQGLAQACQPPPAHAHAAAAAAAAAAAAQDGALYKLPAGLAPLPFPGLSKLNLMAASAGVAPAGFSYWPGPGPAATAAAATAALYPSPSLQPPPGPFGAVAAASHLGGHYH
# Procedure, shortened: (§1)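 After expression in yeast as GST fusions, human transcription factors were bound to glutathione beads, DNA-barcoded and mixed with a tag-only sample. The pools were incubated with 200 nmole of a 16-mer random double-stranded DNA library in Tris/NaCl/DTT/glycerol buffer (30 min, room temperature), washed and crosslinked with 0.1% formaldehyde. Proximity ligation with BsaI/T4 ligase ran for 1 h at 37 °C, before PCR amplification and sequencing on an Illumina NextSeq500. Binding signal is a hexamer's read frequency for a factor divided by its frequency for the tag-only sample.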
# ETV5 = ETV5 (Homo sapiens, UniProt P41161 1-510); settings: protein: recombinant; tags: N-terminal GST; dsDNA, one strand shown
# Procedure, shortened: as §1
# HSF1 = HSF1 (Homo sapiens, UniProt Q00613 1-529); settings: protein: recombinant; tags: N-terminal GST; chain copies: 3; dsDNA, one strand shown
# Procedure, shortened: as §1
# SPIC = target: T2, SPIC (Homo sapiens, UniProt Q8N5J4 1-248); settings: protein: recombinant; tags: N-terminal GST; dsDNA, one strand shown
# T2 sequence: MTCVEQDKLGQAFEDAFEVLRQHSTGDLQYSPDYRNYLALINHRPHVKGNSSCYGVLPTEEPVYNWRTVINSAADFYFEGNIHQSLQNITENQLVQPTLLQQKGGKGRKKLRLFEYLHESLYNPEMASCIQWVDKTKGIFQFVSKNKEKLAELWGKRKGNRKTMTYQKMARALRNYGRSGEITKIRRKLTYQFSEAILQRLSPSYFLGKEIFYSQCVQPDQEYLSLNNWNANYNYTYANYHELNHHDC
# Procedure, shortened: as §1
# ELF4 = ELF4 (Homo sapiens, UniProt Q99607 1-663); settings: protein: recombinant; tags: N-terminal GST; dsDNA, one strand shown
# Procedure, shortened: as §1
# ELK4 = target: T3, ELK4 (Homo sapiens, UniProt P28324-2 1-405); settings: protein: recombinant; tags: N-terminal GST; dsDNA, one strand shown
# T3 sequence: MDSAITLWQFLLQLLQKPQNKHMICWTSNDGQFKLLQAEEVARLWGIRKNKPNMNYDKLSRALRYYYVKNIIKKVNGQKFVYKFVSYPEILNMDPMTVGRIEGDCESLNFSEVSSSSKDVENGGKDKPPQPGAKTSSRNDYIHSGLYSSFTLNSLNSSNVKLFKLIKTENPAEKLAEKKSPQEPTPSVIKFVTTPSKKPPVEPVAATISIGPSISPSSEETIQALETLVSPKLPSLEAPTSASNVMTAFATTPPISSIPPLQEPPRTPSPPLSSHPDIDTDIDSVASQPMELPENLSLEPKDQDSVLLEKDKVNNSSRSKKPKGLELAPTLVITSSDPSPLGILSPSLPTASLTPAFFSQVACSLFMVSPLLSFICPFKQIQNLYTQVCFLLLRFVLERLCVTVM
# Procedure, shortened: as §1
# ETV2 = target: T4, ETV2 (Homo sapiens, UniProt O00321 1-342); settings: protein: recombinant; tags: N-terminal GST; dsDNA, one strand shown
# T4 sequence: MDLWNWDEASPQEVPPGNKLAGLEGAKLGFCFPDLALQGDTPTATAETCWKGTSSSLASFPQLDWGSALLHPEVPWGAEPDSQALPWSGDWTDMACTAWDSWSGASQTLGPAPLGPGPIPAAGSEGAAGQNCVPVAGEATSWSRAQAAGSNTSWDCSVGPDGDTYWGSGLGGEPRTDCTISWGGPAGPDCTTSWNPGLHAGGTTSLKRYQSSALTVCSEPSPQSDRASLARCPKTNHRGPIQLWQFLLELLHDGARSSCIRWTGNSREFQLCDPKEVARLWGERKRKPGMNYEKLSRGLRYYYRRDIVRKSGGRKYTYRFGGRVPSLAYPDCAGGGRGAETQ
# Procedure, shortened: as §1
# ELF3 = target: T5, ELF3 (Homo sapiens, UniProt P78545 1-371); settings: protein: recombinant; tags: N-terminal GST; dsDNA, one strand shown
# T5 sequence: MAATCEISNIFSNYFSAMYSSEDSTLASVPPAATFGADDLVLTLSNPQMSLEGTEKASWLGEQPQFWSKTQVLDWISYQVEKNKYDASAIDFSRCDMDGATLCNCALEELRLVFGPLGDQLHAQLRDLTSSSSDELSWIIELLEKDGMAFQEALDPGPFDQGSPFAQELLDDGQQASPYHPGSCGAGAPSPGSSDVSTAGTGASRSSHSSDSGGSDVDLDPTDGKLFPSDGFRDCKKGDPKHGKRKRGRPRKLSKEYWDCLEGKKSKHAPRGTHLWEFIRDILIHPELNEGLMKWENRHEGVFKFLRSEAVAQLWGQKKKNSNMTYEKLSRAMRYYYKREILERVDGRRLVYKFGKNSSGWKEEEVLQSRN
# Procedure, shortened: as §1
# CRX = CRX (Homo sapiens, UniProt O43186 1-299); settings: protein: recombinant; tags: N-terminal GST; dsDNA, one strand shown
# Procedure, shortened: as §1
# ETV1 = ETV1 (Homo sapiens, UniProt P50549 1-477); settings: protein: recombinant; tags: N-terminal GST; dsDNA, one strand shown
# Procedure, shortened: as §1
# ERF = target: T6, ERF (Homo sapiens, UniProt P50548 1-548); settings: protein: recombinant; tags: N-terminal GST; dsDNA, one strand shown
# T6 sequence: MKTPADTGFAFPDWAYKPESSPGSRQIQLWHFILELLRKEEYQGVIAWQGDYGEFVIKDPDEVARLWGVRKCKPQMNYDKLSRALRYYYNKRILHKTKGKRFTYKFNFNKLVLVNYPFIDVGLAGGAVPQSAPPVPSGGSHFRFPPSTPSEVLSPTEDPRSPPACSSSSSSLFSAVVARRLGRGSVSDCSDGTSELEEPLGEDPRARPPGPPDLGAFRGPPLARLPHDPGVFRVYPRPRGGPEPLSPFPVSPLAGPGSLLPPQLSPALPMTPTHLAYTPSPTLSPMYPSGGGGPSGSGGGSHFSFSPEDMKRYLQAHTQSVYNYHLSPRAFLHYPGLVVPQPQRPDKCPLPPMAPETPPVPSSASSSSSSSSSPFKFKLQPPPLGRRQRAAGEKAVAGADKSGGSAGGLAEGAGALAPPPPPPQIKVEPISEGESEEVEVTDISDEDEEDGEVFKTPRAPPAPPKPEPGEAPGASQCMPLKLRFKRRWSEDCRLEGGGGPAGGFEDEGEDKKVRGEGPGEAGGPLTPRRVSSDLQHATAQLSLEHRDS
# Procedure, shortened: as §1
# ETV3L = target: T7, ETV3L (Homo sapiens, UniProt Q6ZN32 1-361); settings: protein: recombinant; tags: N-terminal GST; dsDNA, one strand shown
# T7 sequence: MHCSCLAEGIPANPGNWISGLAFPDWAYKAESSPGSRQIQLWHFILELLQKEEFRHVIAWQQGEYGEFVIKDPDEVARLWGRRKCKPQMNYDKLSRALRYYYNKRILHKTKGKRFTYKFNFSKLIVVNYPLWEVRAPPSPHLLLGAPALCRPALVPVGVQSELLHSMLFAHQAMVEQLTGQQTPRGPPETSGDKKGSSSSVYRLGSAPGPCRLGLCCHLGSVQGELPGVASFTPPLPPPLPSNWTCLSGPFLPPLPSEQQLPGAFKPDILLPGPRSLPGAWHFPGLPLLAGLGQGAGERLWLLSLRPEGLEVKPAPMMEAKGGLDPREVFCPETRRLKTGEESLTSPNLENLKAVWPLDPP
# Procedure, shortened: as §1
# ETS2 = target: T8, ETS2 (Homo sapiens, UniProt P15036 1-469); settings: protein: recombinant; tags: N-terminal GST; dsDNA, one strand shown
# T8 sequence: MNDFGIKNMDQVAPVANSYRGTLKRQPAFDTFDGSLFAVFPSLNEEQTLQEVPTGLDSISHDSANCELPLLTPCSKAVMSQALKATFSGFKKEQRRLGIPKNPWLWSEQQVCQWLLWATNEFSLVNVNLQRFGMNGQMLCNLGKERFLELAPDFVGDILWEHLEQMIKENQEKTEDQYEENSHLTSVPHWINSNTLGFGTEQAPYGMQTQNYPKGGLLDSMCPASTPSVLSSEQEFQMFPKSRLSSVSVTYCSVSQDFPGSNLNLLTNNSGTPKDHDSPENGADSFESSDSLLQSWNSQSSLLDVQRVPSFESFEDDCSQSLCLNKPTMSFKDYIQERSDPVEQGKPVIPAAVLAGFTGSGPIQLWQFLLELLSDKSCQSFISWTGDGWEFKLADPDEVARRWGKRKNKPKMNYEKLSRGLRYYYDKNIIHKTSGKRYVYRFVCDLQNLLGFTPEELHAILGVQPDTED
# Procedure, shortened: as §1
# SPDEF = target: T9, SPDEF (Homo sapiens, UniProt O95238 1-335); settings: protein: recombinant; tags: N-terminal GST; dsDNA, one strand shown
# T9 sequence: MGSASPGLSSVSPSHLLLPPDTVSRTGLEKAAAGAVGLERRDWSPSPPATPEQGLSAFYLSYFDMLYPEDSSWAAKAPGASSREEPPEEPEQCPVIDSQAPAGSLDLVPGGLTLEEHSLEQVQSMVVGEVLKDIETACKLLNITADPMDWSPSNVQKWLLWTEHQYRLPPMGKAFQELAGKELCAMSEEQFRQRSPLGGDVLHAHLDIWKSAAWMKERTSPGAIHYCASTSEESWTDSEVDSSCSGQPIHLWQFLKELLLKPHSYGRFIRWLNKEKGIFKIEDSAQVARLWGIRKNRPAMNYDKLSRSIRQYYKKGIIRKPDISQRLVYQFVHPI
# Procedure, shortened: as §1
# ETV7 = target: T10, ETV7 (Homo sapiens, UniProt Q9Y603 1-341); settings: protein: recombinant; tags: N-terminal GST; dsDNA, one strand shown
# T10 sequence: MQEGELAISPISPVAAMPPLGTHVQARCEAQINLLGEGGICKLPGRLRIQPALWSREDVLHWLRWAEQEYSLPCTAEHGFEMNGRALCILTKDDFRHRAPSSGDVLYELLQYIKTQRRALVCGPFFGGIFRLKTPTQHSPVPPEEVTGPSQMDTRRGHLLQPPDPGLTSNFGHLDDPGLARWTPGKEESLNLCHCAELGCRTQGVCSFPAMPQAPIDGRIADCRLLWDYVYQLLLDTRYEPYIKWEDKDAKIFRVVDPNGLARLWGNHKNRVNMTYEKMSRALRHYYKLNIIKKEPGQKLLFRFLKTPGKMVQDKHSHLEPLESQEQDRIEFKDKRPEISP
# Procedure, shortened: as §1
# ELF5 = target: T11, ELF5 (Homo sapiens, UniProt Q9UKW6-2 1-255); settings: protein: recombinant; tags: N-terminal GST; dsDNA, one strand shown
# T11 sequence: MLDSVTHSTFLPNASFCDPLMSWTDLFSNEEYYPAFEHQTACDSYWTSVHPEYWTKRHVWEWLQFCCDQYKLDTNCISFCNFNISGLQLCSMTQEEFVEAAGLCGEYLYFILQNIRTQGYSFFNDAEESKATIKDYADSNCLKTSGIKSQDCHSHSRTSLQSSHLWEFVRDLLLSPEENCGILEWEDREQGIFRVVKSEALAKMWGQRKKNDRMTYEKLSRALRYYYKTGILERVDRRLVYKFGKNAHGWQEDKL
# Procedure, shortened: as §1
# ETV3 = target: T12, ETV3 (Homo sapiens, UniProt P41162-2 1-143); settings: protein: recombinant; tags: N-terminal GST; dsDNA, one strand shown
# T12 sequence: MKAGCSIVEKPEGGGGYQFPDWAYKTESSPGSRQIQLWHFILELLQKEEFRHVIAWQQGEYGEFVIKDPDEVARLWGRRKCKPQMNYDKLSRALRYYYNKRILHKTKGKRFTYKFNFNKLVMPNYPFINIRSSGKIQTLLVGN
# Procedure, shortened: as §1
# ETV6 = ETV6 (Homo sapiens, UniProt P41212 1-452); settings: protein: recombinant; tags: N-terminal GST; dsDNA, one strand shown
# Procedure, shortened: as §1
# ETV1, sequence (P50549 whole entry): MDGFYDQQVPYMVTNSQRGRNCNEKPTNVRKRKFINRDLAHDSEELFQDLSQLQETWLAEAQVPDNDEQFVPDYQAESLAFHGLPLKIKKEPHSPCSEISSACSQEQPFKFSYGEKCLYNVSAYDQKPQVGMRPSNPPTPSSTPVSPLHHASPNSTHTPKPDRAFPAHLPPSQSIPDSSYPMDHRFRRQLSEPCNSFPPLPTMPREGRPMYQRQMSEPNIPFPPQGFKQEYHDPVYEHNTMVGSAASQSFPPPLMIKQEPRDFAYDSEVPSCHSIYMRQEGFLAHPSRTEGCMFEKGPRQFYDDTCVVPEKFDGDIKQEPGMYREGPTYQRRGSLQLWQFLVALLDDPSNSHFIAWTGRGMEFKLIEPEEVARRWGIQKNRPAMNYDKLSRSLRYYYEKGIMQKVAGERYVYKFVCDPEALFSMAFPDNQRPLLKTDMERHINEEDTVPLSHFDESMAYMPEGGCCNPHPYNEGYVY
# HSF1, sequence (Q00613 whole entry): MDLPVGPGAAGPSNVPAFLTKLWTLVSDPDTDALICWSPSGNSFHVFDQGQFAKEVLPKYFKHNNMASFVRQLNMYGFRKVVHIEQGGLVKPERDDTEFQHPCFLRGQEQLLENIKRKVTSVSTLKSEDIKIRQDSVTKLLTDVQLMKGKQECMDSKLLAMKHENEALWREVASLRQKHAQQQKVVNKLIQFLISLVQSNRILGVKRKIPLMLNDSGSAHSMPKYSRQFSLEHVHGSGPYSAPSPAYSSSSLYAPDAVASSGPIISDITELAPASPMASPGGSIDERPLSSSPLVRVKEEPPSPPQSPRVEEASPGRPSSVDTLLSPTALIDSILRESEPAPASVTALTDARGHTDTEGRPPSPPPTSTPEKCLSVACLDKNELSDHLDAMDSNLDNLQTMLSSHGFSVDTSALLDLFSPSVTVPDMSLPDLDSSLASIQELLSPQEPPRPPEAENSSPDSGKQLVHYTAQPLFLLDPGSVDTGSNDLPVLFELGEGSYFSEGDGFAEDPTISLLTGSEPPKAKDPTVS
# ETV5, sequence (P41161 whole entry): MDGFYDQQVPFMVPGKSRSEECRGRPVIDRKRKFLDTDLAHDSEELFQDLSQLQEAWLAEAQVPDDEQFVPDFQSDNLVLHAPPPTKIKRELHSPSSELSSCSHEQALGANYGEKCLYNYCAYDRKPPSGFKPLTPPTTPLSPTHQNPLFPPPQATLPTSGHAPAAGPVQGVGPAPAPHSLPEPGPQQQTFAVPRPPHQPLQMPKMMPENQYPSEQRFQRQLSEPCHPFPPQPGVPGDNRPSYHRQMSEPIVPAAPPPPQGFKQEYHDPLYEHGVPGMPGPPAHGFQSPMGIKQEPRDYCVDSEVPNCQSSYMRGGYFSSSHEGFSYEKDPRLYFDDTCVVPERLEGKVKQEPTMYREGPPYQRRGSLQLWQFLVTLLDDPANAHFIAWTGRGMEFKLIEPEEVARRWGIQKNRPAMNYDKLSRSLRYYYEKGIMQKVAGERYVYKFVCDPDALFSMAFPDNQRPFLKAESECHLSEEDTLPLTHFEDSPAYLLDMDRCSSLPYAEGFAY
# ETV6, sequence (P41212 whole entry): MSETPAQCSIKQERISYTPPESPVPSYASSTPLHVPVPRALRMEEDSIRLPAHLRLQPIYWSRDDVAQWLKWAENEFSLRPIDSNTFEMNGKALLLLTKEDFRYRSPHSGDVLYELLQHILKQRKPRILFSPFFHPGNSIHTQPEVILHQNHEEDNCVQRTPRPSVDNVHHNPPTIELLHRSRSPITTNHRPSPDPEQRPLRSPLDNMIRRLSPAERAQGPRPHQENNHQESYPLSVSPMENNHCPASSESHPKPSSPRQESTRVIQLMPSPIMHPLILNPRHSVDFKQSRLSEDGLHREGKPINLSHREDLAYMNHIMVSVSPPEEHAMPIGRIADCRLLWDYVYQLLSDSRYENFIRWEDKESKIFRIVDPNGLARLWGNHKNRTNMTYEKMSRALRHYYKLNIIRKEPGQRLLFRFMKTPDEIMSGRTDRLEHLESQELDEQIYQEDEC
# ELF4, sequence (Q99607 whole entry): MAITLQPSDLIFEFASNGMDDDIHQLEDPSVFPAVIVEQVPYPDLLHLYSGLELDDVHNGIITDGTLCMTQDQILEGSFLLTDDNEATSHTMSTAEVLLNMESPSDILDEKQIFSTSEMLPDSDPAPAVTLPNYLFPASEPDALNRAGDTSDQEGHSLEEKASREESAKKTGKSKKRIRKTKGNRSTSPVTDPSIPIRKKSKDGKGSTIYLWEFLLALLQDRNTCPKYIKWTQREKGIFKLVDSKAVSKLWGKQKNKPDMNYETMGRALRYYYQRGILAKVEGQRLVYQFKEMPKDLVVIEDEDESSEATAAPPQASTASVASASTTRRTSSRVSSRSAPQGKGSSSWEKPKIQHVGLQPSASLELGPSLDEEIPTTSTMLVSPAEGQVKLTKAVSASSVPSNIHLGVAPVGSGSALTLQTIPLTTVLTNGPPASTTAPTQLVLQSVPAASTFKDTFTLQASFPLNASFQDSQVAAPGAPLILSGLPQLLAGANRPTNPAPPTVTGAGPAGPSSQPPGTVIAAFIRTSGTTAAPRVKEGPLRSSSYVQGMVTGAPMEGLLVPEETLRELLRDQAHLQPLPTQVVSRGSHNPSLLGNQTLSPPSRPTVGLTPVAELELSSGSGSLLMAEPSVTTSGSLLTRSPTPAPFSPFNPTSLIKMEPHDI
# CRX, sequence (O43186 whole entry): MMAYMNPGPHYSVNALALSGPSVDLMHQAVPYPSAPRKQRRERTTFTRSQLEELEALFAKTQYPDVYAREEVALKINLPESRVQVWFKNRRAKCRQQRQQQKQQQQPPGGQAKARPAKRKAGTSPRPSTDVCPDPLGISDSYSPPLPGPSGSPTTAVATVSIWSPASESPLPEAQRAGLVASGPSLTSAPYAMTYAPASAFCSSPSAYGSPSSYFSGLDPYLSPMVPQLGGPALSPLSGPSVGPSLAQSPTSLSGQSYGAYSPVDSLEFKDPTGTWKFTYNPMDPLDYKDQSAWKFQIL
sequence,measurement,setting,value
CTCGAT,binding signal,FEV,"1.29 fold enrichment (6-mer frequency, TF over GST control)"
same,binding signal,ETV5,"1.3 fold enrichment (6-mer frequency, TF over GST control)"
same,binding signal,HSF1,"2.06 fold enrichment (6-mer frequency, TF over GST control)"
same,binding signal,SPIC,"1.46 fold enrichment (6-mer frequency, TF over GST control)"
same,binding signal,ELF4,"1.43 fold enrichment (6-mer frequency, TF over GST control)"
same,binding signal,ELK4,"1.59 fold enrichment (6-mer frequency, TF over GST control)"
same,binding signal,ETV2,"1.25 fold enrichment (6-mer frequency, TF over GST control)"
same,binding signal,ELF3,"1.09 fold enrichment (6-mer frequency, TF over GST control)"
same,binding signal,CRX,"1.48 fold enrichment (6-mer frequency, TF over GST control)"
same,binding signal,ETV1,"1.27 fold enrichment (6-mer frequency, TF over GST control)"
same,binding signal,ERF,"1.37 fold enrichment (6-mer frequency, TF over GST control)"
same,binding signal,ETV3L,"1.44 fold enrichment (6-mer frequency, TF over GST control)"
same,binding signal,ETS2,"1.36 fold enrichment (6-mer frequency, TF over GST control)"
same,binding signal,SPDEF,"1.22 fold enrichment (6-mer frequency, TF over GST control)"
same,binding signal,ETV7,"1.31 fold enrichment (6-mer frequency, TF over GST control)"
same,binding signal,ELF5,"1.22 fold enrichment (6-mer frequency, TF over GST control)"
same,binding signal,ETV3,"1.36 fold enrichment (6-mer frequency, TF over GST control)"
same,binding signal,ETV6,"1.3 fold enrichment (6-mer frequency, TF over GST control)"
